# Compound activity (PubChem)
# This is one part of a sample in which hits are shown more often than they occur.
# KDM4E inh: qHTS Assay for Inhibitors of Human Jumonji Domain Containing 2E (JMJD2E) | JMJD2E catalytic domain, FDH-coupled NADH fluorescence (FDH is formaldehyde dehydrogenase) | Potency, µM (series often up to 57.1 µM), inactives show at the highest dose activity change, negative = inhibition, usual class: inhibitors | hit rate 1.6% among 230,000; active = well fitted inhibition curve with a large enough effect, not every such curve was filed as active; inconclusive = small, poorly fitted or top-dose-only effect, or another doubt; inactive = no such curve, though single readings can be large or run the other way;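 note: 0% = wells with enzyme and -100% = buffer wells without enzyme; nearly all actives have a fitted effect of over 50% in size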
# TDP1 block: qHTS Assay for Inhibitors of Tyrosyl-DNA Phosphodiesterase (TDP1); recombinant TDP1, AlphaScreen DNA substrate cleavage; Potency, µM (top dose mostly 130 µM), for inactives: at the top dose activity change, negative = inhibition, most hits filed as inhibitors; Tyrosyl-DNA phosphodiesterase 1 (Homo sapiens), Q9NUW8; hit rate 0.28% among 350,000; note: % is set by controls: 0 for no effect and ±100 for the full control effect; nearly all actives have a fitted effect of over 40% in size
#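 Recombinant E. coli-expressed Tdp1 (1 nM) preincubated with compound 15 min at RT, then 5'-biotin/3'-phosphotyrosine-FITC DNA substrate (15 nM) added for 5 min. AlphaScreen beads (10 ug/ml) added, 10 min RT; tyrosine-FITC cleavage read as signal loss.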
# APE1 inh-1: qHTS Assay for Inhibitors of the Human Apurinic/apyrimidinic Endonuclease 1 (APE1); recombinant APE1, TAMRA/BHQ-2 abasic DNA cleavage fluorescence; Potency, µM (doses to about 65.8 µM), inactives show at the highest dose activity change, negative = inhibition, actives largely listed as inhibitors; hit rate 0.35% among 350,000; AID 2517, 2012; DNA repair nuclease/redox regulator APEX1 (Homo sapiens), P27695;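 note: plate controls were vehicle for no effect and reference inhibitor for full effect; nearly all actives have a fitted effect of over 55% in size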
#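 Kinetic fluorescence read (525 ex/598 em nm, three reads 60 s apart) of AP-site incision; signal = third minus first read. Enzyme 0.75 nM, dual-labelled THF duplex 50 nM, compound preincubation 15 min RT.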
# RECQ1 inh-1: qHTS Assay for Inhibitors of RecQ-Like Dna Helicase 1 (RECQ1). ATP-dependent DNA helicase Q1 (Homo sapiens), P46063. RECQ1 DNA unwinding, red fluorescence kinetic read. Potency, µM (highest dose often 57.3 µM), for inactives: at the top dose activity, negative = inhibition, usual class: inhibitors. hit rate 0.54% among 240,000. AID 2549, 2010;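 note: plate controls were vehicle for no effect and no enzyme for full effect; nearly all actives have a fitted effect of over 30% in size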
# Target sequence (P46063 whole entry, looked up): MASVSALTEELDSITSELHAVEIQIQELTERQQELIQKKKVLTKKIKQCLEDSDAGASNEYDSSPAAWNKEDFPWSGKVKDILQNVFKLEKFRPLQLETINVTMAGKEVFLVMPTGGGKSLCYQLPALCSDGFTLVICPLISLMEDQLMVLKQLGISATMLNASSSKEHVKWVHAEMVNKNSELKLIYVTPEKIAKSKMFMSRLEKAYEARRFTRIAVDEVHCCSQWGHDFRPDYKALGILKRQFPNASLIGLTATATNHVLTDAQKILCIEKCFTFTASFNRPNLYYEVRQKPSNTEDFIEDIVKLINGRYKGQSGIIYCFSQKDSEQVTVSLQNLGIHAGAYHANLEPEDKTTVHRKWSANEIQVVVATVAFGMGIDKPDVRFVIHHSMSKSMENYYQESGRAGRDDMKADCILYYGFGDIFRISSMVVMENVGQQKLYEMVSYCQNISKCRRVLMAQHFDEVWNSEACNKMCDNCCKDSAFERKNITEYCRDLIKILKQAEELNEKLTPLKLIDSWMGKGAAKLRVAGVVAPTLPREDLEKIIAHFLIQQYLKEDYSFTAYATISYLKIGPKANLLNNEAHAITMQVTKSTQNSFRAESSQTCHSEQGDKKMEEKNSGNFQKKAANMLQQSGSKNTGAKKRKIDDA
#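 RECQ1T1 50 nM; forked duplex (20 bp + 30-nt ss tails) 200 nM, ATP 2 mM final; pH 8.0, 2 mM MgCl2, 2.5 ug/ml poly(dI-dC); 15 min compound preincubation; discontinuous kinetic read over 2 h at RT.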
# BLM inh-1: qHTS Assay for Inhibitors of Bloom's syndrome helicase (BLM); RecQ-like DNA helicase BLM (Homo sapiens), P54132; recombinant BLM DNA unwinding, fluorescence dequenching; Potency, µM (highest dose often 56.1 µM), without a hit: at the top dose activity change, negative = inhibition, hits mostly inhibitors; hit rate 0.2% among 350,000; AID 2528, 2010;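 note: plate controls were vehicle for no effect and no enzyme for full effect; nearly all actives have a fitted effect of over 35% in size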
# L3MBTL1 inh-1: qHTS Assay for the Inhibitors of L3MBTL1; Potency, µM (highest dose often 57.1 µM), for the others: at the top dose activity, negative = inhibition, most hits filed as inhibitors; Lethal(3)malignant brain tumor-like protein 1 (Homo sapiens), Q9Y468; hit rate 0.66% among 230,000; AlphaScreen L3MBTL1–H3K9me1 peptide binding; note: % is set by controls: 0 for no effect and ±100 for the full control effect; nearly all actives have a fitted effect of over 60% in size
#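 Read-out is AlphaScreen signal from streptavidin donor and nickel chelate acceptor beads (10 ug/mL final each) bridging L3MBTL1 (50 nM) and biotinylated K9-monomethylated H3(1-15) peptide (75 nM), after 30 min compound exposure at room temperature.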
# APE1 dye cs: Counterscreen for APE1 Inhibitors: Fluorescent Dye Displacement Assay; shares compounds with APE1 inh-1; DNA fluorescent dye displacement counterscreen, fluorescence; Potency, µM (series often up to 28.5 µM), without a hit: top-dose activity change, negative = inhibition, actives largely listed as inhibitors; hit rate 7% among 480;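 note: loss of thiazole orange fluorescence as the dye is displaced from duplex DNA; 0% = ThO with dsDNA and no compound and -100% = ThO without dsDNA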
# EndoIV counter: Counterscreen for APE1 Inhibitors: qHTS Assay for Inhibitors of Endonuclease IV | Potency, µM (series often up to 27.1 µM), for the others: at the top dose activity change, negative = inhibition, actives largely listed as inhibitors | hit rate 4% among 560 | E. coli Endo IV, fluorogenic AP-site DNA cleavage | shares compounds with APE1 inh-1;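 note: plate controls were uninhibited enzyme wells for no effect and no enzyme buffer wells for full effect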
# APE1 inh-2: Confirmation qHTS Assay for Inhibitors of the Human Apurinic/apyrimidinic Endonuclease 1 (APE1); shares compounds with APE1 inh-1; purified APE1, fluorogenic abasic-site DNA cleavage; Potency, µM (series often up to 57.1 µM), for the others: at the top dose activity change, negative = inhibition, hits mostly inhibitors; hit rate 44% among 750; AID 2572, 2010; note: % is set by controls: 0 for no effect and ±100 for the full control effect; nearly all actives have a fitted effect of over 30% in size
# APE1 FP: qHTS FP-Based Assay for Inhibitors of the Human Apurinic/apyrimidinic Endonuclease 1 (APE1); hit rate 7% among 480; shares compounds with APE1 inh-1; Potency, µM (top dose mostly 28.5 µM), without a hit: top-dose activity, negative = inhibition, most hits filed as inhibitors; AID 2573, 2010; APE1 binding to TAMRA-labelled double-stranded DNA, fluorescence polarization displacement; note: % is set by controls: 0 for no effect and ±100 for the full control effect
# BLM inh-2: qHTS Confirmation Assay for Inhibitors of Bloom's syndrome helicase (BLM); hit rate 40% among 220; BLM DNA unwinding, fluorescence quenching, biochemical; shares compounds with BLM inh-1; Potency, µM, without a hit: max response, negative = inhibition, actives largely listed as inhibitors;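 note: strand separation dequenches TAMRA so unwinding raises red fluorescence; series mostly up to about 69 µM; % is set by controls: 0 for no effect and ±100 for the full control effect; nearly all actives have a fitted effect of over 45% in size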
# RECQ1 conf: Confirmation qHTS Assay for Inhibitors of RecQ-Like Dna Helicase 1 (RECQ1); shares compounds with RECQ1 inh-1; RECQ1 helicase DNA unwinding, fluorescence; Potency, µM (doses to about 229 µM), for inactives: top-dose activity change, negative = inhibition, hits mostly inhibitors; hit rate 28% among 610; AID 2708, 2010; note: % is set by controls: 0 for no effect and ±100 for the full control effect; nearly all actives have a fitted effect of over 45% in size
# RECQ1 ADP FP: Counterscreen for RECQ1 Inhibitors: ADP Fluorescence Polarization Displacement Assay; hit rate 27% among 530; Potency, µM (titrated, usually from 228 µM), without a hit: at the top dose activity change, negative = inhibition, usual class: inhibitors; AID 2711, 2010; shares compounds with RECQ1 inh-1; ADP fluorescence polarization displacement counterscreen; note: % is set by controls: 0 for no effect and ±100 for the full control effect; nearly all actives have a fitted effect of over 45% in size
# RECQ1 inh-2: Confirmation qHTS Assay for Inhibitors of RecQ-Like Dna Helicase 1 (RECQ1) - Round 2 Cherry Picks. AID 504841, 2011. hit rate 15% among 1,100. recombinant RECQ1 DNA unwinding, red fluorescence. shares compounds with RECQ1 inh-1. Potency, µM (highest dose often 119 µM), without a hit: at the top dose activity, negative = inhibition, hits mostly inhibitors; note: % is set by controls: 0 for no effect and ±100 for the full control effect; nearly all actives have a fitted effect of over 50% in size
# L3MBTL1 inh-2: qHTS Assay for the Inhibitors of L3MBTL1: Hit Validation | L3MBTL1 methyl-lysine binding inhibition, biochemical qHTS | shares compounds with L3MBTL1 inh-1 | AID 540279, 2011 | hit rate 91% among 500 | Potency, µM, actives largely listed as inhibitors; note: nearly all actives have a fitted effect of over 70% in size
# AlphaScreen ctr2: qHTS Assay for the Inhibitors of L3MBTL1: Hit Validationin AlphaScreen Counterscreen. 500 tested, under 10 active. shares compounds with L3MBTL1 inh-1. AlphaScreen counterscreen, signal inhibition. Potency, µM (doses to about 57.1 µM), inactives show at the highest dose activity change, negative = inhibition, usual class: inhibitors; note: 0% is about no effect
# Starred values were filed as active, the others as inactive; i = inactive; ? = inconclusive; . = no result given; [ ] = another dose, or the depositor's remark. Unless noted, calls come from the whole dose curve; as a rule, active = well fitted curve in the direction sought with a large enough effect; inconclusive = small, poorly fitted or top-dose-only effect, or another doubt; inactive = no such curve, though single readings can be large; an effect the other way counts as inactive or inconclusive. Potency is the fitted concentration of half-maximal effect.
SMILES,KDM4E inh,TDP1 block,APE1 inh-1,RECQ1 inh-1,BLM inh-1,L3MBTL1 inh-1,APE1 dye cs,EndoIV counter,APE1 inh-2,APE1 FP,RECQ1 inh-2,others
COc1ccc(-c2nc3n(n2)C(=O)CC(c2ccco2)S3)cc1 (stereo not given),-11%,-4%,?,-8%,-8%,?,-8%,5%,?,-17%,.,
COC(=O)c1ccccc1NC(=O)c1noc2c1CCC2,-24%,11µM*,?,?,?,28µM*,?,24%,11µM*,?,?,L3MBTL1 inh-2=9.5*;AlphaScreen ctr2=4%
COc1cccc(N2C(=O)CSC23C(=O)N(Cc2ccccc2)c2ccccc23)c1 (stereo not given),.,-3%,.,.,-8%,.,.,.,.,.,.,
O=C(CSc1ncnc2sc3c(c12)CCCC3)c1ccco1,?,-7%,?,?,-20%,-4%,.,.,.,.,-23%,
CC(C)(C)NC(=O)NC(=O)CSc1nnc(COc2ccccc2Cl)o1,0%,0%,2%,-8%,-11%,.,.,.,.,.,.,
COC(=O)c1cccc(C(=O)N2CCCC(Nc3ccc(C)c(C)c3)C2)c1 (stereo not given),.,8%,17%,.,-2%,.,.,.,.,.,.,
OC1(C#CCN2CCOCC2)CCCCC1,-6%,-5%,6%,-3%,3%,.,.,.,.,.,.,
O=c1cc2c(=O)oc3cc(O)c(O)oc3c2c(O)c1O,4µM*,?,0.35µM*,4.5µM*,-5%,0.32µM*,?,187%,0.13µM*,2%,.,L3MBTL1 inh-2=0.17*;AlphaScreen ctr2=?
Cc1ccc(NC(=O)CN2C(=O)S/C(=C/c3ccc(O)c([N+](=O)[O-])c3)C2=O)cc1C,?,79µM*,?,?,25µM*,25µM*,.,.,?,.,22µM*,
O=C(NC1CC1)c1cc(-c2ccco2)nc2ccccc12,?,4.5µM*,11µM*,20µM*,14µM*,.,?,?,25µM*,224%,.,BLM inh-2=20µM*;RECQ1 conf=20µM*;RECQ1 ADP FP=56µM*
COc1ccc(O)c(/C=N/NC(=O)c2cccc(N3CCCC3=O)c2)c1,.,13%,44%,.,-9%,.,.,.,.,.,.,
CC(C)c1ccc(NC(=O)CCCc2nc(-c3ccc(Cl)cc3)no2)cc1,.,1%,.,.,-3%,.,.,.,.,.,.,
O=C(/C=C/c1ccc(O)c(O)c1)OC1C(O)CC(OC(=O)/C=C/c2ccc(O)c(O)c2)(C(=O)O)CC1O (stereo not given),3.2µM*,-9%,?,-2%,6%,1µM*,-7%,104%,-11%[24.4 µM],?,.,RECQ1 conf=6%;RECQ1 ADP FP=-3%;L3MBTL1 inh-2=0.075*;AlphaScreen ctr2=7%
Oc1ccc(-c2cn3c(n2)SCC3)cc1O,13µM*,.,1.6µM*,2.5µM*,16µM*,.,3%,95%,13µM*,-5%,7.1µM*,BLM inh-2=?
Fc1ccccc1-n1ncc2c1ncn1nc(Cc3ccccc3)nc21,.,1%,.,.,-4%,.,.,.,.,.,.,
CCCCOC(=O)CCN1C(=O)/C(=C2\SC(=S)N(CCC(=O)OCCCC)C2=O)SC1=S,-3%,3%,0%,-21%,1%,2%,.,.,.,.,.,
COc1ccc(CCNc2nccn(-c3ccc(C)c(C)c3)c2=O)cc1OC,.,11%,.,.,0%,.,.,.,.,.,.,
Cc1ccc(C(=O)Nc2ccc(S(=O)(=O)O)c3cc(S(=O)(=O)O)cc(S(=O)(=O)O)c23)cc1NC(=O)c1cccc(NC(=O)Nc2cccc(C(=O)Nc3cc(C(=O)Nc4ccc(S(=O)(=O)O)c5cc(S(=O)(=O)O)cc(S(=O)(=O)O)c45)ccc3C)c2)c1,-2%,4.5µM*,22µM*,20µM*,-10%,.,.,14µM*,8.9µM*,.,.,RECQ1 conf=2.5µM*;RECQ1 ADP FP=200%
